About 2,100 (0.53%) of roughly 400,000 compounds were called active. About 14% were inconclusive and are not listed. The rule behind the calls is not given here. Shown is part of a subset that was picked to be rich in actives.
molecular target: Ataxin-2 (Homo sapiens) (UniProt Q99700); experiment: qHTS for Inhibitors of ATXN expression.; type: functional
Sequence (Q99700 whole entry): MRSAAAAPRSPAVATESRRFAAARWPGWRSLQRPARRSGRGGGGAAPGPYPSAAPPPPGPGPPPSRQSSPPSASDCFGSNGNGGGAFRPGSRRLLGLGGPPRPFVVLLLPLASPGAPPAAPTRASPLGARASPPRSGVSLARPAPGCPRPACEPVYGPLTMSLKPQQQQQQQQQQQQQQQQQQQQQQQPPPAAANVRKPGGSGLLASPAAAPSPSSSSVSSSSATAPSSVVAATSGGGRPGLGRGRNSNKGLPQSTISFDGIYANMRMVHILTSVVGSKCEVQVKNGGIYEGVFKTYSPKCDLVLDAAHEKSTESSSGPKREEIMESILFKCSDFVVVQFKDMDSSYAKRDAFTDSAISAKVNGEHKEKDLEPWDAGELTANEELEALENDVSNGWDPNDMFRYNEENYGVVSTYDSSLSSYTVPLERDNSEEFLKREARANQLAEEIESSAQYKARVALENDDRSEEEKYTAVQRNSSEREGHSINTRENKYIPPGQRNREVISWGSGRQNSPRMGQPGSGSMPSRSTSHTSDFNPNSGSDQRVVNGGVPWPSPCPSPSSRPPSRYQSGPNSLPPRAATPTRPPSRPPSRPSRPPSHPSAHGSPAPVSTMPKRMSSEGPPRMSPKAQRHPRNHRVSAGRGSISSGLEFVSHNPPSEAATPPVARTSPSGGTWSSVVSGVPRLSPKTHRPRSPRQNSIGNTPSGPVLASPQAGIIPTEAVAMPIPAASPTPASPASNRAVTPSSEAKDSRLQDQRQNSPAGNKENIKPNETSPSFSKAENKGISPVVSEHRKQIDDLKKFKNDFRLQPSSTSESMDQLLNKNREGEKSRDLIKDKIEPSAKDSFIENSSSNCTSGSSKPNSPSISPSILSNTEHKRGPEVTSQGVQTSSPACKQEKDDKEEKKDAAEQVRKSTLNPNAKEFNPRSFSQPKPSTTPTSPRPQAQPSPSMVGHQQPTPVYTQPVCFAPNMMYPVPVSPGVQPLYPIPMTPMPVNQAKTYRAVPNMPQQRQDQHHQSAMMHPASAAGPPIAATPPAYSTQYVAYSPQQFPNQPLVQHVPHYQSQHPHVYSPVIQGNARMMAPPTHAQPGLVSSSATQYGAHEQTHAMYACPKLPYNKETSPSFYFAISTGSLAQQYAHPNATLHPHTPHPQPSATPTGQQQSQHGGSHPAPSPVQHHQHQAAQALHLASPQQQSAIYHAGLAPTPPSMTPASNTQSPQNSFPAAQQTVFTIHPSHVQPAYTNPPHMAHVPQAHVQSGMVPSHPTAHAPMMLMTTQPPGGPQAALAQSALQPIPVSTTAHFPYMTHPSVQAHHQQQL

| Compound | Potency |
| --- | --- |
| CC(=O)c1ccc2cccc3c2c1NC(C)=N3 | inactive |
| O=c1oc2ccc(Br)cc2cc1S(=O)(=O)c1ccc(F)cc1 | inactive |
| COC(=O)C1=C(C)NC(=O)NC1c1ccc(OC(=O)c2ccco2)cc1 (stereo unspecified) | inactive |
| COc1ccccc1NC(=O)c1ccc(-n2ccnc2)c([N+](=O)[O-])c1 | inactive |
| COc1ccc2[nH]c3nc(SCc4nnc(-c5ccc(C)cc5)o4)nnc3c2c1 | 22.4 µM (active) |
| O=C(/C=C/c1ccc(S(=O)(=O)N2CCOCC2)cc1)NCCCn1ccnc1 | inactive |
| Cc1ccc2nc3c(cc2c1)c(NC(=O)c1ccco1)nn3CC(C)C | inactive |
| COc1ccc(-c2cc(C(F)(F)F)n3ncc(C(=O)NCC4CCCO4)c3n2)cc1 (stereo unspecified) | inactive |
| CN(C)CCCN1C(=O)c2cccc3c([N+](=O)[O-])ccc(c23)C1=O | inactive |
| CC(=O)Nc1ccc(C2=NN(c3ccccc3)C(c3cccs3)C2)cc1 (stereo unspecified) | inactive |
| O=C(CCSc1ccc(Br)cc1)c1ccc(O)cc1 | 39.8 µM (active) |
| O=C(Oc1cccc2cccnc12)c1cccc(N2C(=O)C3C4CCC(C4)C3C2=O)c1 (stereo unspecified) | inactive |
| CCCCCCc1cc2cc(-c3nnc(-c4ccc(C)cc4)o3)c(=O)oc2cc1O | inactive |
| O=C(OCc1nc2ccccc2s1)c1ccccc1O | inactive |
| Cc1ccc(S(=O)(=O)N(CCCO)CC(O)CON=C2c3ccccc3-c3ccccc32)cc1 (stereo unspecified) | 20 µM (active) |
| Oc1ccc(Br)cc1C1Nc2ccccc2S1 (stereo unspecified) | inactive |
| Cc1cccc(C(=O)NCC(=O)N2CC=C(c3ccccc3)CC2)c1 | inactive |
| CCc1cnc(Nc2nc(C(N)Cc3ccc(F)cc3)cs2)nc1 (stereo unspecified) | 25.1 µM (active) |
| COc1ccc(C2CC(c3ccccc3)=NN2c2ccc(S(N)(=O)=O)cc2)cc1 (stereo unspecified) | inactive |
| CC(C)(C)OC(=O)c1c(N)n(CCCN2CCCC2=O)c2nc3ccccc3nc12 | inactive |
| CN(C)c1ccc(/C=C/C(=O)c2ccc3c(c2)OCO3)cc1 | inactive |
| O=C(OCc1ccc(O)cc1)c1c(-c2ccsc2)oc2ccc(N3CCOCC3)cc12 | inactive |
| Cc1cccn2c(=O)c3cc(C(=O)NC(C)c4ccccc4)c(=N)n(CCOCCO)c3nc12 (stereo unspecified) | inactive |
| C=CCn1c2ccccc2c2nnc(SCCCn3c(=O)[nH]c4ccccc43)nc21 | 39.8 µM (active) |
| COc1ccccc1/N=C/c1c(C)c(C#N)c2nc3ccccc3n2c1O | inactive |
| COc1cccc(CNC(=O)c2cc(S(=O)(=O)N3CCCC3)cn2C)c1 | inactive |

| Compound | Potency |
| --- | --- |
| Cc1cc(N2CCN(c3ccc(C(F)(F)F)cc3[N+](=O)[O-])CC2)c2ccccc2n1 | inactive |
| Cc1oc(CC(C)C)cc1C(=O)NCCCC(=O)O | inactive |
| CN(C)C(=O)CCc1ccc2c3c([nH]c2c1)[C@]1(CCC2CCCC2)[C@@H](C(=O)N2CCOCC2)C[C@H](CC(=O)NCc2cccc(C(F)(F)F)c2)C(=O)N1CC3 | 31.6 µM (active) |
| COc1ccc(Cn2c(=O)[nH]c3cc(C(=O)NCCCN4CCCC4)ccc3c2=O)cc1 | inactive |
| N#Cc1c(-c2ccccc2F)cc(C2CC2)nc1SCC(=O)c1cccs1 | inactive |
| CCCn1c(=N)c(C(=O)NCc2cccnc2)cc2c(=O)n3cccc(C)c3nc21 | inactive |
| Cc1cc(C)c(C#N)c(SCC(=O)C2CC2)n1 | inactive |
| COc1ccc(C)cc1NCc1ccc([N+](=O)[O-])cc1 | inactive |
| COc1ccc(CN(C(=O)c2snc(C(N)=O)c2N)C(C)C(=O)NCc2ccc(F)cc2)cc1 (stereo unspecified) | inactive |
| COc1ccc(OC)c(NC(=O)CSc2nc3nc(O)cc(O)c3s2)c1 | inactive |
| C=CC[C@@H](CC(=O)N(CCO)Cc1ccccc1)C(=O)N[C@H](COC(=O)[C@@H](CC=C)CC(=O)OC(C)(C)C)c1ccccc1 | 31.6 µM (active) |
| Cc1ccc2[nH]c3c(c2c1)CCCC3NCCO (stereo unspecified) | inactive |
| COC(c1ccccc1)c1nnc(CCC(=O)NCCc2ccc(Cl)cc2)o1 (stereo unspecified) | inactive |
| COc1cc(/C=C2/C(=O)c3cccc([N+](=O)[O-])c3C2=O)c(Br)cc1O | 22.4 µM (active) |
| COc1ccc(CNC(=O)c2c(Nc3ccccc3C)sc(C(=O)c3ccccc3)c2N)cc1 | 35.5 µM (active) |
| CCC(C)Sc1ccc(-c2nc3cnccn3c2NC2CCCCC2)cc1 (stereo unspecified) | inactive |
| CCCCCCN1C[C@H](n2cc(-c3ccc(F)cc3)nn2)[C@@H](O)C[C@@H]1c1ccc(C)cc1 | 39.8 µM (active) |
| O=C(Nc1cc(Cl)ccc1O)C1CC(c2ccccc2O)=NO1 (stereo unspecified) | inactive |
| COc1ccc(-c2nc(CSCC(=O)N3CCN(c4ccccc4F)CC3)c(C)o2)cc1 | 31.6 µM (active) |
| Cc1cc(/C=C2\NC(=S)NC2=O)c(C)n1-c1cccnc1 | inactive |
| c1ccc(-c2cn3c(n2)CCc2ccc4cccnc4c2-3)cc1 | 39.8 µM (active) |
| COc1cc(C(CCN2CCCC(C)C2)c2c(OC)cc(OC)c3c(-c4ccccc4)cc(=O)oc23)cc(OC)c1OC (stereo unspecified) | 31.6 µM (active) |
| CCOC(=O)c1c(N)sc(C(=O)Nc2ccccc2)c1C | inactive |
| COc1cccc(/C=C/c2nc(C#N)c(N(C)Cc3ccccc3)o2)c1 | inactive |
| CC1CCCCC1NC(=O)COC(=O)c1c2c(nc3ccccc13)/C(=C/c1ccco1)CC2 (stereo unspecified) | inactive |
